Most compounds without a hit are left out; they make up all but 5.3% or so of the library.
BAZ2B inh – BAZ2B (human) inhibition; Q9UIF8; AlphaScreen BAZ2B-H3K14Ac peptide displacement; Potency, µM (top dose mostly 114 µM), for the others: at the highest dose activity change, negative = inhibition, actives largely listed as inhibitors; 360,000 tested, 4.4% active; also: potency is read from the fitted curve at half-maximal effect; % is scaled to controls: 0 for no effect and ±100 for the full control effect; nearly all actives have a fitted effect of over 60% in size
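Protein-peptide AlphaScreen: BAZ2B 50 nM, b-H3K14Ac 50 nM, 1x PBS pH 7.4 + 0.01% Tween-20. Preincubation 30 min RT; cpd 30 min RT (top 110 uM); beads 20 min RT, light-protected.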
Six1-Eya2 inh – Six1/Eya2 interaction inhibition. Q15475+O00167. 360,000 tested, 0.56% active. activity change, % (test concentration not listed). AlphaScreen GST-Six1/His-Eya2 binding, biochemical; hits give low values; in the data active = activity change below about -65%; inconclusive = mostly about -30% to -63%; also: % is scaled to controls: 0 for no effect and ±100 for the full control effect
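Homogeneous AlphaScreen proximity assay pairing GST-Six1 with His-tagged Eya2 (added as 5X mix: 250 nM and 500 nM) in 50 mM Tris pH 8.0, 300 mM NaCl, 1 mM TCEP. Glutathione donor and nickel acceptor beads; 1 h, 37 °C, dark.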
CtBP-E1A inh – inhibitors of CtBP/E1A interaction; activity change, % (no concentration beside the values); 340,000 tested, 0.49% active; AID 651724; AlphaScreen GST-E1A/His-CtBP binding, 1536-well; hits give low values; in the data active = activity change below about -65%; inconclusive = mostly about -30% to -63%; also: % is scaled to controls: 0 for no effect and ±100 for the full control effect
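In 5 uL wells, 23 nL compound meets equimolar GST-E1A and His-CtBP (5X stock 125 nM each) for 2 h, 37 °C. Beads (5X, 50 ug/mL) then 1 h, 37 °C, dark.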
JMJD2A Tudor – inhibitors of human JMJD2A Tudor domain | Potency, µM (series often up to 114 µM), for the others: at the highest dose activity change, negative = inhibition, hits mostly inhibitors | 390,000 tested, 4.4% active | AlphaScreen JMJD2A-Tudor / H3K4me3 peptide binding; also: potency is read from the fitted curve at half-maximal effect; % is scaled to controls: 0 for no effect and ±100 for the full control effect; nearly all actives have a fitted effect of over 50% in size
TDP1 block – inhibitors of human tyrosyl-DNA phosphodiesterase TDP1; recombinant TDP1, AlphaScreen DNA substrate cleavage; Potency, µM (highest dose often 130 µM), inactives show top-dose activity change, negative = inhibition, hits mostly inhibitors; 350,000 tested, 0.28% active; Q9NUW8; AID 485290; also: potency is read from the fitted curve at half-maximal effect; % is scaled to controls: 0 for no effect and ±100 for the full control effect; nearly all actives have a fitted effect of over 40% in size
Target sequence (Q9NUW8 whole entry, looked up): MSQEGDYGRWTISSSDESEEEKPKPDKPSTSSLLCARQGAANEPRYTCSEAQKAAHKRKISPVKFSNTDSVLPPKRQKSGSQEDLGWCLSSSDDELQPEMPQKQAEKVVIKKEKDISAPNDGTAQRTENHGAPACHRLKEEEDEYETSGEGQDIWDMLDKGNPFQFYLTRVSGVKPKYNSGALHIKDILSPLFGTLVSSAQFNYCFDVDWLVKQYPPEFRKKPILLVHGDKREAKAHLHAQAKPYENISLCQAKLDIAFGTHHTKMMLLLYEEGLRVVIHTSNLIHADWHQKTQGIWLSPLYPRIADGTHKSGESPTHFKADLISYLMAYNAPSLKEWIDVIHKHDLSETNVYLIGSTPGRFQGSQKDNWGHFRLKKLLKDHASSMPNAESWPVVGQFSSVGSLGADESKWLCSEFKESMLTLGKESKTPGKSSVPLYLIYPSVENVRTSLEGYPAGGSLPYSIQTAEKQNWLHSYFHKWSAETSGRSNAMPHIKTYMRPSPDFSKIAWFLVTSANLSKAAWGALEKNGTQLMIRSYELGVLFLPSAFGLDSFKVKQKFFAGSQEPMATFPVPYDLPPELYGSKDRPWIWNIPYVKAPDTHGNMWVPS
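Compounds were preincubated with Tdp1 (1 nM final) for 15 min at room temperature before substrate (15 nM final) started a 5 min reaction; beads (10 ug/ml final) were then added for 10 min before AlphaScreen detection.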
HP1b binding inh – blocks HP1-beta chromodomain binding to methylated histone tails; 390,000 tested, 0.56% active; AlphaScreen HP1-beta / biotin-H3K9me3 peptide binding; P83916; Potency, µM (doses to about 114 µM), without a hit: top-dose activity change, negative = inhibition, hits mostly inhibitors; also: potency is read from the fitted curve at half-maximal effect; nearly all actives have a fitted effect of over 70% in size
Target sequence (P83916 whole entry, looked up): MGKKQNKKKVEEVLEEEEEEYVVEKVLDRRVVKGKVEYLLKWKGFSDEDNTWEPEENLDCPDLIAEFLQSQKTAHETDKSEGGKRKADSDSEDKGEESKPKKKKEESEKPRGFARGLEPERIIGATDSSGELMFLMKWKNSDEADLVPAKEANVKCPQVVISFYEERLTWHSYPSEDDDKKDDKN
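AlphaScreen: HP1-beta (50 nM) preformed 30 min with biotin-H3(1-18)K9me3 peptide (50 nM) in PBS pH 7.4, 0.01% Tween-20. Compound added for 30 min at RT, then streptavidin donor/nickel chelate acceptor beads (10 ug/mL) for 30 min.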
Numbers without * were called inactive; u = inconclusive; x = no result given; ! = not active in a repeat; [ ] = another dose, or the depositor's remark. Unless noted, calls follow the shape of the dose curve; as a rule, active = well fitted inhibition curve with a large enough effect; inconclusive = small, poorly fitted or top-dose-only effect; inactive = no such curve, though single readings can be large or run the other way.

SMILES | BAZ2B inh | Six1-Eya2 inh | CtBP-E1A inh | JMJD2A Tudor | TDP1 block | HP1b binding inh
CCn1c(=O)n(CC)c2cc(N3CCCC3)c(NC(=O)c3cccc(C)c3)cc21 | 50.1µM* | -5.4 | -9.6 | u | 5.2% | -5.7%
c1ccc(Oc2nc(-c3ccccn3)nc3ccccc23)cc1 | -11.4% | -78.5* | -94.2* | u | 10.3% | 26.2%
O=C1/C(=C\c2ccc(O)c(O)c2)SC(=S)N1Cc1ccccc1 | 8.91µM* | u | u | 2.24µM* | x | 10µM*
COc1cc2[nH]c(=S)nc(NCc3cccs3)c2cc1OC | 2.4% | -84.5* | -89.5* | -12.8% | 5.7% | 29.1%
COc1ccc(CC(=O)Nc2ccc(-c3nc4ccccc4s3)cc2Cl)cc1OC | -14.6% | x | x | -22.3% | 6.4% | -2.7%
Brc1cccc(CN2CCCCCC2)c1 | u | 1.0 | 9.6 | 20µM* | x | u
COc1ccc(NC(=O)CN2C(=O)CCn3nc(-c4cccn4C)cc32)cc1Cl | u | x | x | u | 6.5% | -3.0%[57 µM]
C[N+](C)(C)CCC(=O)c1cccc2ccccc12 | x | x | x | x | 16.8%[56.1 µM] | x
CCOC(=O)N1CCC(N2Cc3cccc(C(=O)Nc4ccc(N(CC)CC)cc4C)c3C2=O)CC1 | 14.1µM* | -1.7 | 2.6 | 25.1µM* | 17.0% | u
CCc1ccccc1NC(=O)Cn1nc(N2CCN(c3ccccc3OC)CC2)ccc1=O | -22.7% | x | x | -24.4% | 5.3% | 16.4%
COc1cccc(C2/C(=C(\O)c3ccc4c(c3)OCCO4)C(=O)C(=O)N2Cc2cccnc2)c1 (stereo unspecified) | -36.3% | 6.3 | 2.3 | -13.8% | 8.0% | 42.9%
COc1ccc(C(=O)c2cn(Cc3ccc(F)cc3)c3c(F)cc(F)cc3c2=O)cc1 | 13.7% | x | x | -9.4% | 5.8% | 54.6%
CCCCC/C=C/C=C1/C(=O)C=C[C@@H]1C/C=C\CCCC(=O)O | x | x | x | x | 17.8µM*! | x
COc1cc(C(=O)Nc2cc(-c3ccccc3)[nH]n2)cc(OC)c1OC | u | -1.4 | -6.5 | -34.8% | 4.2% | 26.4%
COc1ccc(C2/C=C\CN(C(=O)C3CC3)CC(=O)N2Cc2ccc(F)cc2)cc1 (stereo unspecified) | 0.5% | 0.6 | -3.4 | -13.1% | 4.4% | 39.0%
Cc1ccccc1OCc1n[nH]c(=S)n1-c1cccc(Cl)c1 | -28.0% | -2.2 | x | -24.9% | 4.8% | 36.5%
Cc1ccc(Cl)cc1NC(=O)C1CCN(C(=O)c2cnn(-c3ccccc3)c2-n2cccc2)CC1 | -5.8% | x | x | -9.4% | 7.6% | 20.8%
Cc1cccc(S(=O)(=O)c2cn(Cc3ccc(F)cc3)c3cc(N4CCCCC4)c(F)cc3c2=O)c1 | 2.9% | x | x | -0.3% | 8.7% | 31.5%
Cc1cccc(C)c1Nc1c(-c2ccccn2)nc2c(C)cccn12 | u | x | x | 10µM* | 14.7% | -18.3%
CCN(CC)c1ccc(NC(=O)CCS(=O)(=O)c2cccc3nsnc23)c(C)c1 | u | -11.8 | 5.3 | 56.2µM* | 0.0% | u
CSc1cccc(NC(=S)N(CCCN2CCCC2)Cc2cccn2Cc2ccc(Cl)cc2)c1 | 25.1µM* | u | -12.5 | 20µM* | 7.9% | -13.7%
O=C(NCC(=O)N1CCc2ccccc2C1)c1ccccc1Cl | -10.0% | 3.1 | -1.6 | -3.1% | x | 16.6%
COc1ccccc1NC(=O)c1cc2ccccc2o/c1=N\O | 79.4µM* | -0.5 | -22.9 | u | x | -7.4%
CCOc1cc(N2CCOCC2)c(OCC)cc1NC(=O)c1cc(S(=O)(=O)N2CCOCC2)ccc1Cl | u | 1.8 | 7.4 | u | -9.7% | -16.0%
CN(C)CCCNS(=O)(=O)c1ccc(N2CCN(Cc3ccc4c(c3)OCO4)CC2)c([N+](=O)[O-])c1 | 22.4µM* | 12.2 | -10.6 | 5.62µM* | -0.3%[0.0935 µM] | 22.4µM*
SMILES | BAZ2B inh | Six1-Eya2 inh | CtBP-E1A inh | JMJD2A Tudor | TDP1 block | HP1b binding inh
CN1/C(=C\C(=O)C(F)F)C(C)(C)c2ccccc21 | 19.2% | 10.4 | 16.7 | 16.3% | 4.1% | 44.8%
CCOc1ccc(-c2nc(=S)[nH][nH]2)cc1 | -1.8% | 6.7 | 4.6 | 7.08µM* | 5.7% | -18.9%
COc1ccc(-c2[nH]c(-c3ccc4c(c3)OCO4)nc2-c2ccccc2)cc1 | u | u | -20.4 | u | 9.3% | -21.5%
CC1(c2ccccc2)NC(=O)N(CC(=O)Nc2ccc(N3CCOCC3)cc2N2CCOCC2)C1=O (stereo unspecified) | 4.7% | -4.8 | -5.6 | 0.7% | -8.3%[0.505 µM] | 4.5%
COc1ccc(C(=O)N(Cc2ccccc2)Cc2ccccc2)cc1COc1ccc(NC(C)=O)cc1 | x | x | x | -9.5% | 3.3% | x
Oc1ccccc1N=Nc1nc(-c2ccccc2)c(-c2ccccc2)[nH]1 | 12.6µM* | -66.6* | u | 12.6µM* | 13.2% | 31.6µM*
C=CCNCCCCOc1ccc(OCc2ccccc2)cc1 | 50.1µM* | -7.3 | x | 35.5µM* | 2.4% | -21.7%
O=C1Cc2cc(S(=O)(=O)N3CCN(c4ccc(O)cc4)CC3)ccc2N1 | x | x | x | 126µM* | x | x
O=C(CSc1nccn1-c1ccccc1)N1CCc2ccccc21 | u | -12.6 | -13.2 | -19.0% | 5.3% | -12.3%
COc1cn(-c2ccccc2)nc1C(=O)Nc1ccc(C)cc1Cl | 79.4µM* | -4.4 | 2.9 | u | u | 23.2%
C=CCN1CCN(C(c2ccc(OC)c(OC)c2)c2nnnn2C(C)(C)C)CC1 (stereo unspecified) | 79.4µM* | 4.0 | 10.3 | 0.0% | -2.9% | 50.4%
Cc1ccc(NN=C2c3ccccc3-c3ccccc32)cc1 | u | -19.9 | -21.1 | 56.2µM* | 10.8% | u
CCn1c(-c2cc(-c3ccccc3OC)nc3ccccc23)n[nH]c1=S | -38.9% | 0.4 | -0.2 | 56.2µM* | -2.6% | 22.5%
CC(NO)C(C)(C)NO (stereo unspecified) | -28.3% | 3.0 | 0.9 | 39.8µM* | -2.2% | u
Clc1ccccc1OCCN1CCCCC1 | -2.8% | 0.9 | 0.7 | 22.4µM* | -2.6% | u
O=S(=O)(O)c1ccc(SCc2ccccc2)nc1 | x | 2.5 | 11.6 | 89.1µM* | x | 24.5%
COc1ccc(/C=C2\SC(=S)N(CC(=O)N3CCN(C)CC3)C2=O)cc1 | -29.8% | -2.7 | -2.5 | -27.3% | 4.2% | -9.3%
Cc1ccc(-n2nc(C)c3c2NC2=C(C(=O)CC(C)(C)C2)C3c2ccccc2OCC(=O)O)cc1 (stereo unspecified) | x | 0.9 | 11.6 | 56.2µM* | 5.3% | -6.3%

Assay outcomes (PubChem BioAssay)
